Columns and labels:
Conditions in all cases: concentration: 1 μM, replicates: in singlicate; n = 1
LKB1 = test system: T1, LKB1
T1 construct: gene STK11

LOK = test system: T2, LOK
T2 construct: gene STK10

LRRK2 = test system: LRRK2
LTK = test system: LTK
LYN = test system: LYN
LZK = test system: T3, LZK
T3 construct: gene MAP3K13

MAK = test system: MAK
MAP3K15 = test system: MAP3K15
MAP3K1 = test system: MAP3K1
MAP3K2 = test system: MAP3K2
MAP3K3 = test system: MAP3K3
MAP3K4 = test system: MAP3K4
MAP4K2 = test system: MAP4K2
MAP4K3 = test system: MAP4K3
MAP4K4 = test system: MAP4K4
MAP4K5 = test system: MAP4K5
MAPKAPK2 = test system: MAPKAPK2
MAPKAPK5 = test system: MAPKAPK5
MARK1 = test system: MARK1
MARK2 = test system: MARK2
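Note: KINOMEscan kinase panel screen.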

SMILES | %Inh (LKB1) | %Inh (LOK) | %Inh (LRRK2) | %Inh (LTK) | %Inh (LYN) | %Inh (LZK) | %Inh (MAK) | %Inh (MAP3K15) | %Inh (MAP3K1) | %Inh (MAP3K2) | %Inh (MAP3K3) | %Inh (MAP3K4) | %Inh (MAP4K2) | %Inh (MAP4K3) | %Inh (MAP4K4) | %Inh (MAP4K5) | %Inh (MAPKAPK2) | %Inh (MAPKAPK5) | %Inh (MARK1) | %Inh (MARK2)
CC(=O)Nc1n[nH]c2ncc(-c3ccccc3)cc12 [SB-548492] | 25% | 0% | 0% | 5% | 0% | 0% | 51% | 11% | 27% | 16% | 37% | 11% | 25% | 0% | 0% | 4% | 5% | 8% | 11% | 5%
Cc1cccc(-c2nc(Nc3ccc4[nH]nnc4c3)c3ccccc3n2)n1 [GW867587] | 0% | 0% | 0% | 13% | 0% | 0% | 0% | 0% | 0% | 0% | 0% | 0% | 0% | 0% | 0% | 0% | 0% | 0% | 0% | 0%
Cl.Cl.c1ccc(-c2cc3ccncc3cc2OC2CCNCC2)cc1 [GSK1122999] | 3% | 0% | 0% | 24% | 38% | 0% | 28% | 0% | 19% | 13% | 0% | 18% | 0% | 0% | 10% | 0% | 25% | 0% | 0% | 0%
Cc1cc(N2CCC(NS(=O)(=O)c3ccc(F)cc3)CC2)nc(Nc2cccc(C#N)c2)n1.O=C(O)C(F)(F)F [GSK1653537] | 0% | 0% | 20% | 5% | 0% | 0% | 17% | 3% | 7% | 60% | 0% | 40% | 0% | 0% | 5% | 3% | 23% | 0% | 0% | 0%
c1ccc(-c2ccc3c(-c4ccnc(Nc5ccc6c(c5)OCCO6)n4)cnn3n2)cc1 [GW818941] | 0% | 17% | 29% | 0% | 0% | 0% | 100% | 11% | 1% | 0% | 0% | 14% | 6% | 4% | 23% | 20% | 5% | 13% | 0% | 0%
Cn1cc(-c2ccc3c(c2)CCN3C(=O)Cc2cccc(C(F)(F)F)c2)c2c(N)ncnc21 [GSK2606414] | 0% | 0% | 43% | 15% | 0% | 0% | 0% | 0% | 3% | 9% | 0% | 12% | 0% | 0% | 10% | 10% | 100% | 0% | 6% | 0%
CSc1nn2c(=O)cc(N3CCOCC3)nc2n1Cc1cccc(Cl)c1Cl [GSK2347225] | 0% | 0% | 0% | 4% | 10% | 0% | 24% | 0% | 6% | 1% | 0% | 31% | 0% | 42% | 22% | 12% | 22% | 0% | 0% | 0%
Fc1ccc(Nc2nccc(-c3c(-c4ccc(Cl)cc4)nn4ncccc34)n2)cc1F [GW829058] | 8% | 28% | 0% | 6% | 24% | 5% | 12% | 24% | 22% | 27% | 40% | 17% | 34% | 0% | 1% | 6% | 3% | 0% | 16% | 15%
C[C@@H]1CCN(C(=O)CO)C[C@@H]1N(C)c1ncnc2[nH]ccc12 | 0% | 5% | 0% | 27% | 8% | 10% | 0% | 0% | 0% | 0% | 7% | 5% | 0% | 0% | 0% | 0% | 0% | 0% | 0% | 0%
Nc1nc(-c2ccc3c(N)n[nH]c3c2)cc(N2CCC[C@@H](C(=O)Nc3ccccc3)C2)n1.O=C(O)C(F)(F)F.O=C(O)C(F)(F)F [GSK2288359] | 6% | 0% | 0% | 15% | 0% | 0% | 29% | 2% | 15% | 0% | 0% | 28% | 0% | 0% | 5% | 6% | 0% | 0% | 0% | 0%

— publication PMC5540273 (PLoS ONE, 2017)
